Data on one compound can be found in PubChem BioAssay AID686960 (The Scripps Research Institute Molecular Screening Center, 2013).

The other results are listed elsewhere or left out. Active and inactive are the calls of the source. No stated cut-off is given here; in the data, active means IC50 below about 10 µM; inactive means the rest.

The test is described as follows: dye displacement from CAG DNA duplex – biochemical, fluorescence, TO-PRO-1 dye, counter-screen for rCAG RNA repeat binder project, dose response (AID 686960). As to conditions: DNA CAG/GTC duplex TO-PRO-1 dye displacement fluorescence. On the technique in general: Counterscreens check selectivity or assay interference.

In the case of `O=C1CC(=O)N(Cc2ccccc2)C(=O)N1CCCCCCN1C(=O)CC(=O)N(Cc2ccccc2)C1=O`, the IC50 was 11.5 µM (inactive).

As usually defined, the IC50 is the point on the concentration scale where inhibition reaches its midpoint.
